DT40 TDP1 CPT – growth inhibition of DT40 Tdp1-/-;hTDP1 cells with camptothecin (screen for TDP1 inhibitors); AID 686979; hit rate 12% among 420,000; Potency, µM (highest dose often 46.2 µM), for inactives: at the top dose activity change, negative = growth inhibition, actives largely listed as inhibitors; chicken DT40 Tdp1-/-;hTDP1 cells + 20 nM CPT, ATP luminescence, 48 h; also: % is scaled to controls: 0 for no effect and ±100 for the full control effect; nearly all actives have a fitted effect of over 55% in size
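Chicken DT40 Tdp1-/- cells complemented with human TDP1, 400 cells/well, exposed to compounds plus 20 nM camptothecin for at least 48 h at 37 C; viability read as ATP content by CellTiter-Glo luminescence.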
TDP1 block – blocks human tyrosyl-DNA phosphodiesterase 1. Q9NUW8. recombinant TDP1, AlphaScreen DNA substrate cleavage. Potency, µM (top dose mostly 130 µM), for inactives: top-dose activity change, negative = inhibition, hits mostly inhibitors. hit rate 0.28% among 350,000. AID 485290; also: % is scaled to controls: 0 for no effect and ±100 for the full control effect; nearly all actives have a fitted effect of over 40% in size
Target sequence (Q9NUW8 whole entry, looked up): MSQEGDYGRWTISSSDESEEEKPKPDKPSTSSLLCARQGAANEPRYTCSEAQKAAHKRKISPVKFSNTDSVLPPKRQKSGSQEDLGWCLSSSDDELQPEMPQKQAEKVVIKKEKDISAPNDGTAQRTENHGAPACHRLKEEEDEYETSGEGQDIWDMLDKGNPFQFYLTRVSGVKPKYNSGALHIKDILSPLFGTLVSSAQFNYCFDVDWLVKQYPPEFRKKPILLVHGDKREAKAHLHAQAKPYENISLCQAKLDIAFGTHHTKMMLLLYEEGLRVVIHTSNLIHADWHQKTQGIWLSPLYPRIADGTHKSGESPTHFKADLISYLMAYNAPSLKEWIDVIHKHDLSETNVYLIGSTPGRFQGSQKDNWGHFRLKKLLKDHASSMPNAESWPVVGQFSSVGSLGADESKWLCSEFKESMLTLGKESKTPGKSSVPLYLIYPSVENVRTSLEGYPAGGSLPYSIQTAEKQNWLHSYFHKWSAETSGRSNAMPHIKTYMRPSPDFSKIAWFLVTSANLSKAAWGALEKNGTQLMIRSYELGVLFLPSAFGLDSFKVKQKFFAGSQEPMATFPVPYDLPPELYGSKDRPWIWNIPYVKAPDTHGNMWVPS
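Compounds were preincubated with Tdp1 (1 nM final) for 15 min at room temperature before substrate (15 nM final) started a 5 min reaction; beads (10 ug/ml final) were then added for 10 min before AlphaScreen detection.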
ClpP mod – qHTS Assay for Activators of ClpP | purified B. subtilis ClpP, FRET peptide cleavage, 20 min | hit rate 1.9% among 340,000 | AID 651965, 2013 | ATP-dependent Clp protease proteolytic subunit (Bacillus subtilis (strain 168)), P80244 | Potency, µM (series often up to 57.5 µM), for inactives: top-dose activity change, negative = active; active = well fitted falling curve with a large enough effect; inconclusive = small, poorly fitted or top-dose-only effect; inactive = no such curve, though single readings can be large or run the other way; also: the source files actives as falling curves though it sought activators and does not explain the sign; nearly all actives have a fitted effect of over 65% in size
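Purified B. subtilis ClpP, 10 microg/mL final in Tris/HCl pH8 with KCl, BSA, glycerol and Tween-20, cleaved an Abz/nitrotyrosine-quenched decapeptide. Fluorescence (ex 320, em 430) was read at 0 and 20 min at room temperature. Delta was normalized to 5.8 microM ADEP and DMSO/no-enzyme controls.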
DT40 TDP1 no CPT – qHTS for Inhibitors of human tyrosyl-DNA phosphodiesterase 1 (TDP1): qHTS in cells in absence of CPT. DT40 Tdp1-/- hTDP1 cells, no CPT, ATP luminescence, 48 h. Potency, µM (highest dose often 46.2 µM), for the others: top-dose activity change, negative = growth inhibition, most hits filed as inhibitors. hit rate 15% among 420,000. AID 686978, 2013; also: % is scaled to controls: 0 for no effect and ±100 for the full control effect; nearly all actives have a fitted effect of over 55% in size
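Luminescent ATP content (CellTiter-Glo) served as the growth readout. Knockout chicken DT40 cells expressing human TDP1 were exposed to compounds without camptothecin for a minimum 48 hr at 37 °C.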
Active calls of the source: *; u = inconclusive; x = not tested or not shown; [ ] = another dose, or the depositor's remark. Compounds with a hit are over-represented: about 17% of the library has one in this group of screens. Unless noted, calls follow the shape of the dose curve; as a rule, active = well fitted curve in the direction sought with a large enough effect; inconclusive = small, poorly fitted or top-dose-only effect, or another doubt; inactive = no such curve, though single readings can be large; an effect the other way counts as inactive or inconclusive. Potency is read from the fitted curve at half-maximal effect.

SMILES	DT40 TDP1 CPT	TDP1 block	ClpP mod	DT40 TDP1 no CPT
CCCCN(C)C(=O)c1ccc(Nc2nc(C(N)CCc3ccccc3)cs2)nc1 (stereo not given)	14.6µM*	x	-18.3%	20.6µM*
CC(=O)Nc1ccc(NC(=O)c2ccc3sc([C@H]4C[C@H](O)[C@@H](CO)O4)nc3c2)cc1	-10.5%	x	1.1%	-1.7%
COc1ccc(-c2oc3ccc(-c4cc(OC)c(OC)c(OC)c4)cc3c2-c2ccc(OC)cc2)cc1	u	x	4.3%	u
COc1ccc(C(=O)Nc2ccc(NC(=O)Cc3ccccc3)cn2)cc1	0.9%	-3.4%	x	-15.6%
COc1cc(OC)c(OC)cc1/C=C/c1ccnc2ccccc12	13µM*	x	2.5%	16.4µM*
COc1ccc(-c2nc3ccc(Br)cn3c2Cc2ccccc2)cc1OC	u	x	3.6%	u
COc1cccc(C(=O)Nc2ccc(C(=O)c3ccccc3)cc2)c1	-18.9%	x	1.0%	16.4µM*
Cn1c(N)c(C(=O)COC(=O)/C=C/c2ccc(Cl)cc2Cl)c(=O)n(C)c1=O	u	0.3%	0.0%	16.4µM*
O=C1CSC2(C(=O)N3CCCc4cccc2c43)N1c1cccc(C(F)(F)F)c1 (stereo not given)	20.6µM*	2.9%	-0.5%	u
CC(C)CC(N)c1csc(NC(=O)C(c2ccccc2)c2ccccc2)n1 (stereo not given)	18.4µM*	x	-1.7%	6.51µM*
C/C(=N\Nc1ccc(Cl)c(C(=O)O)c1)c1cccc([N+](=O)[O-])c1	-2.7%	0.0%	1.4%	-10.4%
COc1ccc(CCn2c(C)nc3ccccc3c2=O)cc1OC	u	-2.4%	-1.5%	20.6µM*
Cn1c(N)c(C(=O)COC(=O)/C=C/c2ccc(Cl)cc2)c(=O)n(C)c1=O	u	0.4%[56.1 µM]	0.4%	u
Cc1[nH]c2ccccc2c(=O)c1CN1CCCCC1	-12.7%	2.3%	-1.9%	-11.4%
CCc1ccc(OC(=O)CSc2nnc(-c3ccc4c(c3)OCO4)o2)cc1	-0.7%	-8.6%	-11.8%	-6.1%
C=CC[n+]1c(-c2ccc(OC)cc2)csc1NNC(=O)Nc1ccccc1	7.31µM*	10.1%	0.4%	5.17µM*
Cc1ccccc1-c1n[nH]c(=S)n1/N=C/c1c(C)nn(-c2ccccc2)c1C	-1.5%	-0.6%	-3.4%	-1.0%
CCOC(=O)N1CCN(C(=O)c2ccc(Cn3c(=S)[nH]c4cc(OCC)c(OCC)cc4c3=O)cc2)CC1	10.3µM*	2.7%	-0.4%	9.2µM*
COc1ccc(NC(=O)CN(C)C(=O)CCc2c[nH]c3ccccc23)cc1	9.5%	9.1%	1.1%	-13.8%
Cc1cc(SCC(=O)NC2CC2)nc2ccccc12	2.3%	0.2%	-0.5%	-8.1%
O=C(NCc1cccnc1)c1cc(C2CCCCN2C(=O)c2ccccc2)on1 (stereo not given)	u	x	-1.4%	u
CCOc1ccccc1NC(=O)c1ccc2c(c1)CCN2S(C)(=O)=O	u	2.3%	0.6%	u
COc1cc2c(-c3ccc(C)cc3)nc3c(c(C)nn3-c3ccccc3)c2cc1OC	1.4%	2.9%[2.28 µM]	-10.1%	1.6%
Cc1ccc(C(=O)O)cc1-c1ccc(/C=C2\SC(=O)N(CC(=O)Nc3ccccc3)C2=O)o1	15.2%	39.8µM*	x	u
Cc1cc(C)n(C(=O)/C(C#N)=N\Nc2ccccc2[N+](=O)[O-])n1	12.4%	3.6%	x	2.2%
SMILES	DT40 TDP1 CPT	TDP1 block	ClpP mod	DT40 TDP1 no CPT
COc1ccc(NC(=O)C(=O)NCCc2sc(-c3ccc(Cl)cc3)nc2C)cc1	-2.6%	-1.9%	-7.7%	-5.6%
Cc1cc(N/N=C/c2cccc(F)c2)nc(NCc2ccccc2)n1	u	8.4%	1.1%	13µM*
CC[C@]12c3[nH]c4ccccc4c3CCN1C(=O)C(CC(=O)NCC13CC4CC(CC(C4)C1)C3)C[C@@H]2C(=O)N1CCN(C(=O)c2ccco2)CC1 (stereo not given in full)	u	5.0%	0.9%	u
O=C(C[C@H]1C/C=C\C[C@H](NC(=O)OCC2c3ccccc3-c3ccccc32)C(=O)OC[C@@H]2CCCN2C1=O)NCCO	4.11µM*	-7.3%	-3.4%	5.8µM*
CC1CC(C)CN(CC(=O)c2c[nH]c3ccccc23)C1 (stereo not given)	u	x	x	23.1µM*
Cc1ccc2sc(N3CCN(CCNC(=O)c4ccco4)CC3)nc2c1C	u	3.4%	-2.3%	u
O=C(Nc1ccccc1)N1CCCC2(CCN(C(=O)c3cccc(F)c3)CC2)C1	0.0%	x	x	-8.5%
COc1cc(C(C)=O)ccc1OCC(=O)Nc1ccc(C)c(S(=O)(=O)N2CCCCCC2)c1	8.2µM*	-2.4%	-6.4%	16.4µM*
COc1ccc(C2=CC(=O)C[C@H](c3ccc(F)cc3)C2)c(OC)c1	u	2.2%	-3.9%	u

Assay outcomes from PubChem BioAssay.
